# Reference: PubChem BioAssay
# Activity calls are given as the source filed them.
# Key:
# [1] = small molecules captured by biotinylated probe aFSTL3 – biochemical, small-molecule microarray, fluorescence 635/667, stem cell growth factor project, primary screen (AID 1064); settings: higher = more signal;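 note: measures binding of the biotinylated anti-FSTL3 antibody to printed compounds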
# [2] = binders from COS7 lysate, DM2A8 probe, primary screen, torsin A project, cell lysate, small-molecule microarray, fluorescence 635/667 (AID 1065); settings: higher = more signal, COS7 lysate expressing mutant human TOR1A
# [3] = small molecules captured by biotinylated probe aFGF2 – biochemical, small-molecule microarray, fluorescence 635/667, stem cell growth factor project, primary screen (AID 1067); settings: higher = more signal;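 note: measures binding of biotinylated aFGF2 protein to printed compounds on slides; z-score merges feature fluorescence and signal-to-noise across triplicate slides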
# [4] = small molecules captured by biotinylated probe aFGF10 – biochemical, small-molecule microarray, fluorescence 635/667, stem cell growth factor project, primary screen (AID 1071); settings: higher = more signal;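 note: score merges 667 nm spot intensity and signal to noise from triplicate slides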
# [5] = biological target: Neurogenic locus notch homolog protein 2 (Homo sapiens) (UniProt Q04721); experiment: small molecules binding Notch2 protein – biochemical, small-molecule microarray, 635 nm fluorescence, stem cell growth factors, primary screen (AID 1073); settings: higher = more signal
# Sequence of Neurogenic locus notch homolog protein 2 (Homo sapiens) (Q04721 whole entry, looked up, canonical isoform): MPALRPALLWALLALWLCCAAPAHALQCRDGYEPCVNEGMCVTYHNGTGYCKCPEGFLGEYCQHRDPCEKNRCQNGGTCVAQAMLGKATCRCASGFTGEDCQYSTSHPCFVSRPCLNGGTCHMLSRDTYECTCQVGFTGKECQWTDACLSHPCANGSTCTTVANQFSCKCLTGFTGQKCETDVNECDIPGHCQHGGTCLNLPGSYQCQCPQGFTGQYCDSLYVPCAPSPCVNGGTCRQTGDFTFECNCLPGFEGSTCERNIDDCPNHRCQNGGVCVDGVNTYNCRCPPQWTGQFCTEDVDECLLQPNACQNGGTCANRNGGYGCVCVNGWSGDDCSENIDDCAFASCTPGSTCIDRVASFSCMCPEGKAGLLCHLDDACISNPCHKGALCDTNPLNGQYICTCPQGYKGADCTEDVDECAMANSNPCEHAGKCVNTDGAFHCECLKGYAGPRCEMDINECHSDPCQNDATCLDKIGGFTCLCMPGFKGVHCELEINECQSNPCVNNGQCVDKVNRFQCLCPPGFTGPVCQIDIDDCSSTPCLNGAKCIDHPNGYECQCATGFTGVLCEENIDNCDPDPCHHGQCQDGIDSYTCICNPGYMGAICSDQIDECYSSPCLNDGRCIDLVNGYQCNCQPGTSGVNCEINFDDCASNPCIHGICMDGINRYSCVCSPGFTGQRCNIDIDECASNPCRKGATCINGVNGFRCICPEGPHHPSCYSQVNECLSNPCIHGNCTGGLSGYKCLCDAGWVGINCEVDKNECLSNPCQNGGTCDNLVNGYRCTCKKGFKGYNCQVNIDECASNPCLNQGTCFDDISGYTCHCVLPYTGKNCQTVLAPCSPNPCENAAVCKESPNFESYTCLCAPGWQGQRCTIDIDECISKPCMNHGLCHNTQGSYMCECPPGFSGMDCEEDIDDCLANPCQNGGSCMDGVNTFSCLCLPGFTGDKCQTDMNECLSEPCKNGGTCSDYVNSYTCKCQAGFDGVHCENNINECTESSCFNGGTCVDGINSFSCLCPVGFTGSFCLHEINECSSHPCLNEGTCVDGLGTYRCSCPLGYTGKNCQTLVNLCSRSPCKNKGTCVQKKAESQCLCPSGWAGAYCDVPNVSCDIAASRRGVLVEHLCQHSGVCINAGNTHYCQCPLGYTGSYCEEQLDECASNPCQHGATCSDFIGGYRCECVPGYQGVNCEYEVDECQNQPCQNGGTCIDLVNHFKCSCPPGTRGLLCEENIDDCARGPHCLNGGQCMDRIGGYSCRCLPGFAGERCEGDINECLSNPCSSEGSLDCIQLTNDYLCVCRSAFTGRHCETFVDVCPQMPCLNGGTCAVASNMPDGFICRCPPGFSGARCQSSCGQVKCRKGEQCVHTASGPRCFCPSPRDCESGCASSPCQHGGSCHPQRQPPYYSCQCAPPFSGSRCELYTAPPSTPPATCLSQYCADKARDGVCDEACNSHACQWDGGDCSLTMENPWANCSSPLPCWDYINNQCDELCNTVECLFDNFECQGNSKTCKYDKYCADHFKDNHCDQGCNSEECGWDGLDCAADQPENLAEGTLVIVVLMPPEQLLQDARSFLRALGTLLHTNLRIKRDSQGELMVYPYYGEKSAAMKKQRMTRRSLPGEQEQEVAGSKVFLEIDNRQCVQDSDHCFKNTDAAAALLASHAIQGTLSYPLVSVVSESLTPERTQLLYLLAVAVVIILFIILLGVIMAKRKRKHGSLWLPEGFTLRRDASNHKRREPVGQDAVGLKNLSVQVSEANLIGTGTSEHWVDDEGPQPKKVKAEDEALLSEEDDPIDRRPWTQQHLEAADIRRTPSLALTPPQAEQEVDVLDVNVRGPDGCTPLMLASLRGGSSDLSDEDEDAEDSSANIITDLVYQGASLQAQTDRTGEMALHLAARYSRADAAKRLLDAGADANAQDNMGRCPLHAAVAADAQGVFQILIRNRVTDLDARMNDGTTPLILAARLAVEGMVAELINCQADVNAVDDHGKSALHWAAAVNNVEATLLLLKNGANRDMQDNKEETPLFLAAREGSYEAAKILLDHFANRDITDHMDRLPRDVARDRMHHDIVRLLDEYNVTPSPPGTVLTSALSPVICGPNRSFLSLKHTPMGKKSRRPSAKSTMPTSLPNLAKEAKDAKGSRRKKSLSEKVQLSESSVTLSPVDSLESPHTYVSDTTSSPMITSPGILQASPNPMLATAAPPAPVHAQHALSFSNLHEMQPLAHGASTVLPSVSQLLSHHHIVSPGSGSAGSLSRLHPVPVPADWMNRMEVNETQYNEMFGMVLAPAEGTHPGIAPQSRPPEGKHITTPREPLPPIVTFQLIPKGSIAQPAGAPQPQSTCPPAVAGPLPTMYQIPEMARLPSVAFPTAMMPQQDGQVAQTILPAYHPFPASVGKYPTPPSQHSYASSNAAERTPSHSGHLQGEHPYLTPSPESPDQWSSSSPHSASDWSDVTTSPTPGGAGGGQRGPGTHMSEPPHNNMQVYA
# [6] = biological target: Pro-neuregulin-1, membrane-bound isoform (Homo sapiens) (UniProt Q02297); experiment: small molecules binding neuregulin-1 protein – biochemical, small-molecule microarray, fluorescence 635/667, psychiatric disease protein project, primary screen (AID 1075); settings: NRG1 binding, 635 nm fluorescence, higher = more signal;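 note: score combines 667 nm spot fluorescence with signal to noise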
# Sequence of Pro-neuregulin-1, membrane-bound isoform (Homo sapiens) (Q02297 whole entry, looked up, the tested form may be a part, canonical isoform): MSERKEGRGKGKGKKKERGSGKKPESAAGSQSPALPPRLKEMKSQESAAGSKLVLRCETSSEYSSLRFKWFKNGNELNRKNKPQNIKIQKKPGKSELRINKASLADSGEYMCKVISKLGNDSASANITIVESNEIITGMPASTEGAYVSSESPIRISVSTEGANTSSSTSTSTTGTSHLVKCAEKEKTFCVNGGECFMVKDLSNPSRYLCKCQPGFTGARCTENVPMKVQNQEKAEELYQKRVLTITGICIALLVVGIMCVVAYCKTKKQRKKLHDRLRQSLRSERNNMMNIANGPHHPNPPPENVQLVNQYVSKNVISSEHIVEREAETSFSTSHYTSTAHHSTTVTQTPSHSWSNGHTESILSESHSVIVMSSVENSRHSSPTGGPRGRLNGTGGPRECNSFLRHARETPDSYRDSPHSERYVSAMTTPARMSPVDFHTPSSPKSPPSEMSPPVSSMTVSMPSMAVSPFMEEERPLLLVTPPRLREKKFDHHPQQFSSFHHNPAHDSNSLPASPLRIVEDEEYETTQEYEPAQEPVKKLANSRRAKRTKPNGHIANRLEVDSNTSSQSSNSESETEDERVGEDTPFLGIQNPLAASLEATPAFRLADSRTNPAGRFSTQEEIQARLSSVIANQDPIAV
# [7] = system: Neuregulin-1 EGF-like domain; experiment: small molecules binding NRG1 EGF domain – biochemical, small-molecule microarray, 635 nm fluorescence, primary screen (AID 1081); settings: higher = more signal;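 note: binding of the protein to compounds printed on small-molecule microarray slides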
# [8] = FRG1 expression reporter modulators in myotubes – cell-based, C2C12 myotubes, firefly/Renilla luciferase, luminescence, FRG1 inhibition for FSHD, primary screen (AID 1084); settings: FRG1 promoter luciferase, higher = more signal, called active from +8 up or from −8 down
# [9] = small molecules captured by biotinylated probe aFST – biochemical, small-molecule microarray, fluorescence 635/667, stem cell growth factor project, primary screen (AID 1086); settings: higher = more signal;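 note: score merges 667 nm fluorescence with signal-to-noise of each printed compound spot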
# [10] = binders of probe aHhip on microarray, primary screen, stem cell growth factor project, biochemical, small-molecule microarray, fluorescence 635/667 (AID 1087); settings: higher = more signal;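 note: score merges spot fluorescence at 667nm with spot signal to noise ratio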
Compound,composite z-score [1],composite z-score [2],composite z-score [3],composite z-score [4],composite z-score [5],composite z-score [6],composite z-score [7],z-score [8],composite z-score [9],composite z-score [10]
CCOC(=O)C=Cc1cc(F)ccc1O,0.0251,0.17,0.0087,0.207,-0.0641,-0.0469,0.398,0.808 (inactive),-0.0919,0.0524
CCCCC(=C=CC[C@H](O)c1ccc(OCCO)cc1)C[C@H](O)COCc1ccccc1,-0.117,-0.366,-0.0409,0.692,-0.238,1.06,0.879,-0.947 (inactive),-0.0834,0.152
CCOC(=O)C1=CC[C@@H](c2ccccc2)N(S(=O)(=O)c2ccc(C)cc2)[C@H]1c1cccc(OC)c1,0.154,-0.133,0.0182,0.31,1.34,1.28,0.746,-2.57 (inactive),0.648,-0.0203
Cc1ccc(S[C@]2(C(=O)NCc3ccccc3)CC(=O)N(Cc3cc(C(F)(F)F)cc(C(F)(F)F)c3)[C@@H]2c2ccc(CO)cc2I)cc1,0.436,-0.3,-0.0767,-1.03,-1.44,1.11,0.623,-0.452 (inactive),-0.292,-0.132
COCCCNC(=O)[C@@]1(c2ccc([N+](=O)[O-])cc2)CC(=O)N(CC23CC4CC(CC(C4)C2)C3)[C@@H]1c1ccc(CO)cc1I,0.456,-0.243,-0.034,0.246,0.218,1.13,1.3,-2.2 (inactive),0.15,-0.236
C=CCC(OC(C)=O)[C@@H]1[C@@H](N(Cc2cc3ccccc3o2)C(=O)c2ccc(-c3ccccc3)cc2)c2cc(OCCCO)ccc2N1C(=O)Cc1ccc(OC)cc1 (stereo not given in full),-0.0413,-0.183,-0.0002,0.248,0.0777,0.0526,-0.353,-0.802 (inactive),0.331,-0.189
C=C(/C(=C/C[C@H](OC(=O)c1ccncc1)c1ccccc1OCCO)c1cnc2ccccc2c1)C(C)C,-0.145,0.763,-0.0316,1.18,1.55,1.01,1.22,-0.0406 (inactive),0.853,-0.112
C=CCC(OC(C)=O)[C@@H]1[C@@H](N(Cc2cccc3ccccc23)C(=O)c2ccc(-c3ccccc3)cc2)c2cc(OCCCO)ccc2N1C(=O)c1ccc(-c2ccccc2)cc1 (stereo not given in full),-0.0061,0.356,-0.06,0.0099,0.369,0.0975,-0.453,-0.774 (inactive),0.392,0.0274
CCCCCN1CC=CC23O[C@@H]4/C=C\CCC(C)OC(=O)C4[C@H]2C(=O)N(CCCCCCO)[C@@H]3C1=O (stereo not given in full),-0.146,-0.355,-0.129,-0.248,-0.641,1.89,1.4,-0.0224 (inactive),-0.183,-0.0994
COCCOC(=O)N1C(=O)[C@@]2(c3cc(C#CCC(C(=O)OC)C(=O)OC)ccc31)[C@H](C(=O)NC[C@H](O)c1ccccc1)[C@H]1C(=O)O[C@H](c3ccccc3)[C@H](c3ccccc3)N1[C@@H]2c1ccc(O)cc1,-0.0562,0.498,-0.0647,0.954,0.269,1.01,1.28,-0.81 (inactive),1.04,0.213
Nc1cc(Br)ccc1C(=O)O,-0.0861,0.0499,-0.17,0.307,0.314,0.505,0.742,0.0039 (inactive),0.195,-0.229
CC(C)C[C@@H]1NC(=O)[C@@]23C(=O)N[C@@H](Cc4ccccc4)C2[C@H](C)[C@@]2(C)O[C@H]2C3/C=C/C/C=C\CNC(=O)[C@@H](C)NC1=O (stereo not given in full),-0.296,0.183,-0.0963,0.392,-0.211,1.1,-0.483,0.677 (inactive),-0.414,-0.12
CCOC(=O)C[C@H]1[C@H](OC(=O)c2cc3ccccc3oc2=O)[C@@H](NC(=O)c2ccc3ccccc3c2)c2cc(OCCCO)ccc2N1C(=O)Cc1ccc(OC)cc1,-0.59,-0.0976,-0.196,0.531,0.759,0.711,0.936,-0.0206 (inactive),0.73,0.0505
C=C[C@@H](OC)[C@H](OC(=O)Nc1ccc(SC)cc1)c1ccc(OCCO)cc1,0.0275,0.363,0.0166,0.485,0.794,1.43,1.33,6.53 (inactive),0.574,0.675
CCOC(=O)C1=C[C@@H](C(C)(C)C)N(S(=O)(=O)c2ccc(C)cc2)[C@H]1c1ccc(C)cc1,-0.173,0.577,0.135,1.13,1.68,0.877,0.894,-2.53 (inactive),1.8,0.245
O=C(O)[C@H]1C[C@H]2C(=O)N[C@@H](Cc3ccccc3)C(=O)N2[C@H]1c1cccc(OCCO)c1,0.07,0.96,-0.0246,0.495,-0.116,0.154,1.44,5.68 (inactive),0.309,0.188
COC(=O)[C@@]1(Cc2ccc(OC)cc2)[C@H]2c3cc(C(=O)N4CCCC4)n(Cc4cc(C)n(C)n4)c3C[C@H]2CN1C(=O)c1ccccc1,0.404,0.0011,0.37,1.3,1.76,2.16,1.33,0.301 (inactive),0.821,2.67

Compound,composite z-score [1],composite z-score [2],composite z-score [3],composite z-score [4],composite z-score [5],composite z-score [6],composite z-score [7],z-score [8],composite z-score [9],composite z-score [10]
COc1ccc([Si](C)(C)[C@H]2[C@H](CC(=O)N3CCC[C@H]3CO)O[C@@]3(C(=O)N(Cc4ccc(N5CCC5=O)cc4)c4ccccc43)[C@@H]2C)cc1,-0.589,0.429,-0.0276,0.299,0.549,0.454,1.1,-4.59 (inactive),0.485,-0.215
CCCC=C(CCC)[C@@H](NS(=O)(=O)c1cccc2cccnc12)c1ccc(-c2ccccc2)cc1,-0.245,0.185,0.103,0.91,1.66,1.08,0.898,2 (inactive),1.41,-0.0417
COCCCNC(=O)[C@@H]1c2ccccc2C(=O)N(C2Cc3ccccc3C2)[C@H]1c1ccc(CO)cc1,-0.0989,0.703,-0.151,0.0338,-0.0746,0.209,1.4,0.0504 (inactive),0.506,-0.137
CO[C@H]1O[C@H](CO)[C@@H](OC(=O)c2ccc(Br)cc2)[C@@H]2OC(=O)[C@H](Cc3ccccc3)C/C=C/C[C@@H](Cc3ccccc3)C(=O)O[C@@H]12,-0.287,0.418,-0.0048,0.706,0.496,1.64,0.615,-0.215 (inactive),-0.024,-0.0645
COC(=O)[C@@]1(Cc2ccc(F)cc2)[C@H]2c3cc(C(=O)N4CCCC4)n(CC4CC4)c3C[C@H]2CN1C(=O)c1ccccc1,0.349,0.149,0.0274,0.427,1.72,2.05,1.06,0.108 (inactive),1.61,0.0274
Cc1cccc([C@H]2C[C@H]3C(Br)=C[C@@H]2C(=O)[C@]32CO2)c1,0.165,0.0316,-0.182,-0.228,-0.0632,-0.424,-0.779,1.02 (inactive),-0.264,-0.0169
Cc1ccc([C@H]2C(C(=O)O)=C[C@@H](C(C)(C)C)N2S(=O)(=O)c2ccc(C)cc2)cc1,0.137,-0.0985,0.17,0.965,1.55,1.54,1.17,-2.04 (inactive),0.734,0.235
CN1C(=O)C2C=CC(C(O)c3cc(C(F)(F)F)cc(C(F)(F)F)c3)N(Nc3ccccc3)C2C1=O (stereo not given),-0.481,-0.229,-0.0656,0.05,0.245,0.862,1.25,0.715 (inactive),-0.106,-0.0994
Cc1nc2cc(Br)ccc2c(=O)n1Cc1cccc(O)c1,-0.473,0.116,0.0275,0.659,0.418,-0.134,1.06,0.156 (inactive),0.314,0.409
[N-]=[N+]=Nc1ccccc1[C@@H]1OC(c2ccc(OCCCO)cc2)=N[C@]1(Cc1ccccc1)C(=O)NCc1ccccc1,0.97,1.72,0.0653,0.371,1.59,1.6,1.2,-1.2 (inactive),1.21,0.0614
COCCOC(=O)N1C(=O)[C@@]2(c3cc(C#Cc4ccc(OC)cc4)ccc31)[C@H](c1ccc(OCCO)cc1)N1[C@H](c3ccccc3)[C@H](c3ccccc3)OC(=O)[C@H]1[C@@H]2C(=O)Nc1nc2ccccc2s1,-0.118,0.247,-0.0262,0.39,1.21,0.864,0.718,2.99 (inactive),-0.0352,0.0695
O=C1C[C@@](C(=O)NCc2ccccc2)(c2ccc([N+](=O)[O-])cc2)[C@@H](c2ccc(CO)cc2I)N1CC12CC3CC(CC(C3)C1)C2,-0.262,0.656,-0.0412,0.831,1.2,0.656,1.15,-1.32 (inactive),0.572,0.261
CC1(C)C(=O)C(c2ccccc2)=C2CN3C(=O)N(CCc4ccccc4)C(=O)C3(Cc3ccc(C(F)(F)F)cc3)C=C21 (stereo not given),0.138,-0.2,0.0814,0.432,1.66,0.613,0.831,-0.495 (inactive),1.67,-0.0024
COc1cc(NN2C(C(O)c3ccc(I)cc3)C=CC3C(=O)N(c4ccccc4)C(=O)C32)cc(OC)c1OC (stereo not given),0.32,0.808,0.145,0.868,1.55,2.04,1.35,-2.51 (inactive),1.22,0.415
C=CCC(OC(C)=O)[C@@H]1[C@@H](N(Cc2ccc(-c3ccccc3)cc2)C(=O)Cc2ccc(F)cc2)c2cc(OCCCO)ccc2N1C(=O)Cc1ccc2ccccc2c1 (stereo not given in full),-0.0873,-0.286,-0.0271,-0.214,-0.821,-0.0447,-0.84,0.0197 (inactive),0.252,-0.0047
C=C(COC)/C(=C/C[C@@H](OC(=O)c1ccncc1)c1ccccc1OCCO)c1cc(C(=O)OC)ccc1OC,0.232,-0.72,-0.0718,0.263,-0.381,-0.33,0.851,-1.87 (inactive),-0.3,-0.0645
